# Source: PubChem BioAssay (National Center for Advancing Translational Sciences (NCATS))
# This is a sample that favours compounds with a hit; in the whole collection about 11% have one here.
# MCF10A rerep – DNA re-replication induction in MCF 10a cells; MCF 10A DNA re-replication, Hoechst nuclear intensity, 48 h; Potency, µM (doses to about 46.1 µM), without a hit: top-dose activity, positive = re-replication, actives largely listed as activators; 350,000 tested, 2.9% active; also: potency is read from the fitted curve at half-maximal effect; % of control where 0% means no effect; nearly all actives have a fitted effect of over 50% in size
# RORgamma inh – ROR gamma (mouse) transcription inhibition; Drosophila S2 Gal4-RORgamma UAS-luciferase reporter, 20 h; Potency, µM (series often up to 53.6 µM), for the others: top-dose activity change, negative = inhibition, most hits filed as inhibitors; AID 2551; 310,000 tested, 5.4% active; also: potency is read from the fitted curve at half-maximal effect; % is scaled to controls: 0 for no effect and ±100 for the full control effect; nearly all actives have a fitted effect of over 60% in size
# Target sequence (P51450 whole entry, looked up, the tested form may be a part): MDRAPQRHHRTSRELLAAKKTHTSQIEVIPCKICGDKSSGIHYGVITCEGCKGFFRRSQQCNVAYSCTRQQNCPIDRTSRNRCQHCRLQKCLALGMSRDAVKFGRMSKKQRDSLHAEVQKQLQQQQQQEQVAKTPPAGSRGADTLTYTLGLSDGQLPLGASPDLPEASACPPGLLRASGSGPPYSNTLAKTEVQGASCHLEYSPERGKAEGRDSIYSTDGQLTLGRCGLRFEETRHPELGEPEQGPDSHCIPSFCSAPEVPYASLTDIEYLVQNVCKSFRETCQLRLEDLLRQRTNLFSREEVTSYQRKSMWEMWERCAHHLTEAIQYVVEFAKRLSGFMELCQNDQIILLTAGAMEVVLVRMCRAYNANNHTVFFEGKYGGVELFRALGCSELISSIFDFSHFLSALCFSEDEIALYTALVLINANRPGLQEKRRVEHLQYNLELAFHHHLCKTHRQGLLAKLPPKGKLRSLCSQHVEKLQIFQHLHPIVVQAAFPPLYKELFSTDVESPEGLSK
#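 Using a luciferase readout, inhibitors were identified by reduced reporter activity in Drosophila cells coexpressing a copper-inducible Gal4–ROR gamma fusion and UAS-driven Photinus luciferase, incubated 20 hr after 700 uM copper sulfate.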
# Gal4-VP16 FLuc – Gal4-VP16 reporter inhibition counter-screen; Potency, µM (top dose mostly 53.6 µM), inactives show at the top dose activity, negative = inhibition, hits mostly inhibitors; AID 2546; 310,000 tested, 3.5% active; Drosophila S2 Gal4-VP16 UAS-luciferase, luminescence, 20 h;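 also: Gal4-VP16 expression switched on by copper sulfate through the metallothionein promoter; potency is read from the fitted curve at half-maximal effect; % is scaled to controls: 0 for no effect and ±100 for the full control effect; nearly all actives have a fitted effect of over 50% in size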
# SW480 rerep – inducers of DNA re-replication in SW480 colon cancer cells. SW480 DNA re-replication, Hoechst DNA content imaging, 48 h. Potency, µM (series often up to 46.1 µM), inactives show at the top dose re-replication activation, hits mostly activators. 340,000 tested, 1.8% active. AID 624297; also: potency is read from the fitted curve at half-maximal effect; % of control where 0% means no effect; nearly all actives have a fitted effect of over 55% in size
#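 Quantitative HTS format with DMSO vehicle controls; 48 hr drug incubation at 37 C, then 40 min Hoechst staining and scanning imager measurement at 405 nm excitation.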
# IL-1B inflam inh – inhibitors of inflammasome signaling (IL-1 beta secretion) | activity change, % at 57.5 µM | 360,000 tested, 4.7% active | THP-1 LPS/ATP IL-1B secretion, AlphaLISA, 16 h; active compounds read low; in the data active = activity change below about -50%; inconclusive = mostly about -30% to -49%; also: % is scaled to controls: 0 for no effect and ±100 for the full control effect
#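 THP-1 cells pretreated 1 hr with compounds (up to 57.5 uM final), then stimulated with LPS (250 ng/mL final) plus ATP (1.25 mM final); secreted IL-1B measured by AlphaLISA after 16 hr, decreased signal indicating inhibition.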
# * marks the source's active call; other numbers are inactive results; ? = inconclusive; / = no result given; [ ] = remark or other dose. Unless noted, calls follow the shape of the dose curve; as a rule, active = well fitted curve in the direction sought with a large enough effect; inconclusive = small, poorly fitted or top-dose-only effect, or another doubt; inactive = no such curve, though single readings can be large; an effect the other way counts as inactive or inconclusive.
SMILES,MCF10A rerep,RORgamma inh,Gal4-VP16 FLuc,SW480 rerep,IL-1B inflam inh
Cc1cc(C)cc(NC(=S)N=Nc2c(O)n(C)c3ccc(S(=O)(=O)N4CCOCC4)cc23)c1,-5%,?,-90%,?,-4
Nc1cccc2c1C(=O)N(CCOc1ccc(F)cc1)C2=O,16µM*,-24%,-15%,18µM*,15
Cc1ccc(-c2csc3ncnc(N4CCc5ccccc5C4)c23)cc1,18µM*,33%,2%,7%,36
Cc1ccccc1NC(C)C(=O)N/N=C/c1ccccc1OCc1cccc(Br)c1 (centres undefined),?,-11%,-2%,?,?
CCCCCCCNC(=O)C1(CC2CC(c3cccc(Br)c3)=NO2)CCN(C(=O)Cc2ccc(F)cc2)CC1 (centres undefined),?,/,/,-2%,-59*
COC(=O)c1cc(OC)c(OC)cc1NC(=O)CCN1C(=O)C2CCCCC2C1=O (centres undefined),/,/,/,/,1
O=C(NC1CCN(S(=O)(=O)c2ccc(F)cc2)CC1)c1ccc(F)cc1,-1%,1%,-15%,-6%,-54*
Cc1c(Cl)cccc1NC(=O)CN1CCC(C(O)(c2ccccc2)c2ccccc2)CC1,4%,-1%,0%,?,-54*
N#Cc1c(N2CCSCC2)nsc1-c1ccccc1Cl,?,4%,3%,?,-25
CCOc1ccccc1NC(=O)C(=O)CC(=O)c1cccc(OC)c1,4%,3.5µM*,7.9µM*,-6%,18
O=S(=O)(Nc1ccccc1O)c1cccc2cccnc12,?,-37%,-8%,-7%,0
CC(=O)c1cc(Cl)ccc1OC(=O)c1ccco1,-1%,-13%,3%,15%,13
COc1cccc(NC(=O)CCS(=O)(=O)c2cc3c(cc2Cl)NC(=O)CO3)c1,-7%,0%,4%,-4%,1
O[C@@H]1CN(C2CCCCC2)CC[C@H]1N1CCN(CCc2ccccc2)CC1,1%,-16%[1.91 µM],-4%,-1%,-2
Cc1ccccc1CNc1ccc(C(CC(N)=O)NC(=O)c2ccccc2)cc1[N+](=O)[O-] (centres undefined),?,?,-24%,?,-78*
CC1=C(C(=O)N(C)C)C(c2ccc(N3CCOCC3)cc2)NC(=O)N1 (centres undefined),0.92µM*,-10%,2%,18µM*,-1
Cn1cc(C(=O)c2ccc(Cl)cc2Cl)cc1C(=O)N/N=C(\N)COc1ccccc1,?,0.71µM*,1.6µM*,?,0
CC1=C(C(=O)OCC2CCCO2)C(c2ccccc2OC(C)C)C2=C(CC(c3ccco3)CC2=O)N1 (centres undefined),26%,1%[0.365 µM],/,?,-10
Fc1ccc(/C=C\c2nccc3c2[nH]c2ccccc23)cc1,6.5µM*,1.8µM*,?,18µM*,-78*
O=C(/C=C/c1cccs1)c1cc(F)ccc1OC(=O)N1CCOCC1,10%,/,/,2%,-54*
Cc1nnc(NC(=O)CSc2ncnc3c2cnn3-c2ccccc2C)s1,18%,?,-3%,5%,0
COc1cccc(-c2c(C(=O)N/N=C/c3ccoc3)nnn2-c2nonc2N)c1,-7%,13µM*,?,-1%,8
COc1ccc(CNC(=O)CN(c2ccc(C)cc2)S(=O)(=O)c2c(C)nn(C)c2C)cc1,5%,-2%,6%,-13%,21
COc1ccc(NC(=O)c2cc(-c3cccnc3)nc3ccc(C)cc23)cc1OC,?,?,?,3%,10
O=C(/C=C/c1ccc2c(c1)OCO2)c1ccco1,?,?,?,?,-96*
SMILES,MCF10A rerep,RORgamma inh,Gal4-VP16 FLuc,SW480 rerep,IL-1B inflam inh
CC(=O)NC(Cc1cccc(C)c1)C(=O)NC1CCN(C(=O)NCc2ccccc2)CC1 (centres undefined),0%,-26%,10%,-15%,11
CCC(c1nnnn1-c1ccc2c(c1)OCCO2)N1CCN(C/C=C/c2ccccc2)CC1 (centres undefined),/,/,/,/,-3
CCn1c(SCC(=O)c2cc(OC)ccc2OC)nnc1C(C)C,21%,-20%,-28%,-4%,-88*
C/C(=N\NC1=NCCN1)c1ccc(Cl)cc1,?,2%,-1%,?,-28
COc1ccc(/C(C)=N/NC(=S)NCCc2ccccc2)cc1,10%,0.28µM*,1.1µM*,10%,-9
COc1ccc(Oc2ccc(/C=C/C(=O)c3cccc(OC)c3)cc2[N+](=O)[O-])cc1,6.5µM*,?,?,?,-4
COc1ccc(S(=O)(=O)N2CCN(C(=S)NCCc3ccccc3)CC2)cc1,-4%,26%,-6%,-5%,0
CCOC(=O)c1sc(NC(=O)Nc2ccccc2Cl)cc1C,?,?,?,0%,-16
Cc1ccc(S(=O)(=O)N2CCOC23CCN(S(=O)(=O)c2c(C)cc(C)cc2C)CC3)cc1,13%,/,/,10%,-19
CC(=O)c1cccc(OCc2cc(C(=O)N(C)Cc3nccs3)no2)c1,/,/,/,/,1
Cc1cc(C)c2c(NC(=S)Nc3ccccc3)n[nH]c2n1,-1%,1.1µM*,3.2µM*,-3%,8
O=c1[nH]c(CN(CCc2ccccc2)S(=O)(=O)c2ccc(Cl)cc2)nc2ccccc12,-38%,4.5µM*,6.3µM*,?,14
Cc1cc2c(cc1C)NC(CC(=O)NCc1ccccc1)C(=O)N2 (centres undefined),14µM*,-15%,28%,?,1
NC1=NN=C(N2N=C(c3ccc(Br)cc3)CC2(O)C(F)(F)F)n2ncnc2C1 (centres undefined),-9%,?,18µM*,-2%,-5
Cc1ccc(NC(=O)Cn2c(O)c(N=NS(=O)(=O)c3ccc(C)cc3)c3ccccc32)cc1,21µM*,?,0%,?,-5
CC(=O)N(Cc1cccs1)Cc1cc2cc(C)c(C)cc2nc1Cl,6%,2%,-2%,-25%,-53*
CCOc1ccc(CCNC(=O)COC(=O)c2ccc(OC(C)C)cc2)cc1OCC,7%,/,/,-1%,-12
COc1ccc(S(=O)(=O)N2CCCCC2)cc1NS(=O)(=O)c1cc(Cl)ccc1Cl,-18%,3%,?,23µM*,0
COC(=O)Oc1ccc(/C=N/NC(=O)CSCc2ccccc2Br)cc1OC,?,?,13µM*,-4%,-19
Oc1cc(NCc2cccnc2)ccc1-c1nc2ccccc2o1,21µM*,?,?,?,-6
CCCCCCCNC(=O)C1(CC2CC(c3ccc(Cl)cc3)=NO2)CCNCC1 (centres undefined),116%,?,?,22%,-84*
O=S(=O)(NCCc1ccccc1)c1ccccc1Br,/,17%,-13%,/,/
CC(C)C(=O)NC(=S)Nc1ccc(CN2CCOCC2)cc1,-6%,?,-10%,-10%,14
CC(O)[C@H]1CNC(=S)N1CCc1cccc(F)c1 (some centres undefined),2%,0%,-13%,0%,11
COc1ccc(OC2C=CC(c3ccccc3)OC2CO)c(C(C)=O)c1 (centres undefined),/,15%[10 µM],-5%[10 µM],/,/
CN(CCCNC(=O)C1CCC(=O)N1Cc1ccccc1Cl)c1ccccc1 (centres undefined),13%,0%,2%,5%,-12
